The sample as a whole holds a higher share of hits than the screen did.
Dicer inh: blocks human Dicer maturation of pre-miR-21 | Q9UPY3 | cat-ELCCA pre-miR-21 Dicer processing, chemiluminescence; hits give high values | z-score at 25 µM | hit rate 6% among 47,000; in the data active = z-score above about 3, passing the limit was not always enough;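 note: plate controls were vehicle for no effect and no enzyme for full effect; higher signal means more uncleaved substrate so more Dicer inhibition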
The depositor's hits bear a star.

SMILES	Dicer inh
COc1ccc(-n2c(/C=C/c3cn(C)c4ccccc34)nc3ccccc3c2=O)cc1	0.73
Cc1c(N=CN(C(=O)C2CCCCC2)c2cccc([N+](=O)[O-])c2C)cccc1[N+](=O)[O-]	0.18
CCOC(=O)c1cnc(NC(=O)CSc2nnc3sc4ccccc4n23)s1	4.3*
CC1CCN(c2oc(-c3cccs3)nc2S(=O)(=O)c2ccccc2)CC1	0.05
O=C(C1=C(O)C(=O)N(Cc2cccnc2)C1c1cccnc1)c1ccco1 (stereo not given)	0.21
Cc1noc(C(F)(F)F)c1C(=O)O/N=C(\N)c1cccc(C(F)(F)F)c1	-1.5
Cn1cccc1C(=O)N/N=C(\N)CSc1ccc(Cl)cc1	-0.2
O=C(Nc1nnc(-c2ccco2)s1)c1ccccc1Br	0.78
CC(=O)COc1nc2c(c(-c3ccco3)c1C#N)CCc1ccccc1-2	243
Cc1ccc(C)c(NC(=S)NC2CC(C)CC(C)(C)C2)c1 (stereo not given)	2.5
Cn1cnc([N+](=O)[O-])c1N1CCOCC1	-0.46
O=C(COc1ccc(Cl)cc1)Nc1c[nH]c(=O)[nH]c1=O	4.1*
FC(F)(F)c1cc(N2CCCCCCC2)c2c(Cl)cc(Cl)cc2n1	-1.1
CC1=C(C(N)=O)C(c2ccccc2F)n2nnnc2N1 (stereo not given)	1.1
CCN(CC)C(=O)c1sc2nc3c(cc2c1N)CCCC3	1.7
Cc1ccc(S(=O)(=O)N/N=C/c2ccc3ccccc3c2O)cc1	3.2*
CCOC(=O)C1C(=O)C(=O)N(C)C1c1ccccc1 (stereo not given)	-0.56
COC(=O)c1cc(Cl)ccc1Oc1ccc([N+](=O)[O-])c(Oc2ccc(Cl)cc2C(=O)OC)n1	-0.75
CCN(CC)c1ccc(-n2cc3c(c2-c2ccc(C)cc2)c(=O)n(C)c(=O)n3C)cc1	1.3
O=C(O)c1c[nH]c2c(-c3ccccc3)c(C(F)(F)F)sc2c1=O	4.8*
CNS(=O)(=O)c1cc(-c2nnc3c4ccccc4c(C)nn23)ccc1OC	1.6
Cc1ccc(-c2nn(-c3ccccc3)cc2C2CC(c3cccs3)=NN2S(C)(=O)=O)cc1 (stereo not given)	-1.1
O=C(O)CSCC(=O)Nc1cccnc1	5.6*
O/N=C/C1=C(Cl)c2cc(Cl)ccc2SC1	-0.7
Cc1cccnc1Nc1nc(-c2ccccn2)cs1	-3.3
SMILES	Dicer inh
c1ccc(CNc2nc3ccccc3n2CCN2CCCCC2)nc1	3.5*
N#C/C(=C\c1ccc(Cl)cc1)S(=O)(=O)Cc1ccco1	-0.03
CS/C(=C\C(=O)c1cccs1)NCc1ccccc1	-1.4
COC(=O)CNC(=O)Cn1cnc2c1c(=O)n(C)c(=O)n2C	2.9
c1cnc2c(SCc3cn4ccccc4n3)cccc2c1	0.04
CCCc1cc(=O)[nH]c(SCc2ccc(Cl)cc2Cl)n1	-3.8
O=C(Oc1ccccc1/C=N/N=C1\SCC(=O)N1c1cccc(F)c1)c1ccc(Cl)cc1	1.6
N#CC1=C(SCc2ccccc2)SC(c2ccc(C(=O)O)cc2)NC1=O (stereo not given)	-0.02
COc1ccc2c(c1)c(C(=O)CNc1nccs1)c(C)n2C	6.6
Fc1ccc(CN2CCCN(Cc3ccc(F)cc3)C2c2ccc3c(c2)CCO3)cc1	-0.74
Cc1cccn2cc(-c3ccc(NS(=O)(=O)c4ccc(Br)cc4)cc3)nc12	7.9*
CC1(C)CC(=O)C(C(C2=C(O)CC(C)(C)CC2=O)c2cc(Br)ccc2O)C(=O)C1 (stereo not given)	-0.06
C=CCOc1ccc(/C(O)=C2/C(=O)C(=O)N(CCOC)C23C(=O)N(CC)c2ccccc23)cc1 (stereo not given)	-0.44
Cc1cccc(C2C3=C(CC(C)(C)CC3=O)N=C3c4ccccc4C(=O)C32)c1 (stereo not given)	-0.39
COc1ccc(Cl)cc1N1C(=O)CC(C)(C)CC1=O	-0.68
COc1ccc(OC)c(C2C(C#N)=C3N=C(N)c4ccccc4N3C3=C2C(=O)CC(C)(C)C3)c1 (stereo not given)	4.8*
O=C(c1ccco1)c1cn(CCOc2ccccc2F)c2ccccc12	0.45
COc1ccc(CCN2C(=O)C(Oc3ccccc3C)C2c2ccc3c(c2)OCO3)cc1 (stereo not given)	1.8
CCOC(=O)c1sc(N2C(=O)c3oc4ccccc4c(=O)c3C2c2cccc(OCC)c2)nc1C (stereo not given)	0.16
CCOC(=O)C(NC(=O)Nc1ccccc1)(Nc1cccc(C)c1)C(F)(F)F (stereo not given)	-1.3
C#CC1(NC(=S)NC2CC(C)CC(C)(C)C2)CCCCC1 (stereo not given)	-1.9
c1ccc(CN(Cc2ccccc2)c2ncnc3sc(-c4ccccc4)cc23)cc1	-0.27
O=C(CSc1ccccn1)N1CCN(S(=O)(=O)c2ccccc2)C1	3.4*
C=CCc1c(C)nc(SC)nc1Nc1ccc(C(=O)OCC)cc1	-0.05
CCOC(=O)c1c(NC(=O)c2cccs2)sc2c1CCCC2	-1.1
SMILES	Dicer inh
c1ccc2c(c1)nc1n2CN(CCCN2CCOCC2)CN1	1.2
C#CC(O)(c1ccc(OC)cc1)c1ccccc1F (stereo not given)	4.1*
CN(C)/C=C(\Sc1ncccn1)C(=O)c1ccc(Cl)cc1	-0.19
COc1ccc(-c2noc(CSc3nc4ccccc4[nH]3)n2)cc1OC	3.2*
Fc1c(CSC2=NCCN2)cccc1CSC1=NCCN1	-3.5
Cc1cc(C)c(S(=O)(=O)N2CCN(Cc3ccc4c(c3)OCO4)CC2)c(C)c1	-1.3
O=c1[nH]nc(Sc2ncc(Br)cc2[N+](=O)[O-])n1-c1ccccc1	-1.3
CC(Nc1ncnc2c1oc1ccccc12)C(=O)O (stereo not given)	0.18
CSc1ncccc1C(=O)c1c(C)[nH]n(-c2ccccc2)c1=O	-2.4
Oc1ccc(F)cc1-c1ccnc2cc(-c3ccccc3)nn12	6
CCOC(=O)c1sc(S(=O)(=O)Cc2ccccc2)c2c1CC(C)(C)CC2=O	-0.35
O=C(Nc1ccc(Cl)c(-c2nc3ccccc3s2)c1)c1cncc(Br)c1	1.2
NNC(=O)CNC(=O)c1ccc(Br)cc1	4.8*
Cc1cc(Cc2ccc(Cl)cc2)c(=O)[nH]n1	-0.59
Cc1ccc(Cn2cc(CO)c3ccccc32)cc1	-0.58
Cc1cc(C(=O)N/N=C/c2ccc([N+](=O)[O-])s2)nn1-c1c(Cl)cc(Cl)cc1Cl	0.12
O=C(Nc1cccc2nsnc12)c1sc2cccc(F)c2c1Cl	1.7
O=C(Nc1ccc(O)c(-c2nc3ccccc3s2)c1)c1ccc([N+](=O)[O-])o1	1.1
Cn1c(=O)c2c(nc(NC3CCCCC3)n2Cc2ccccc2)n(C)c1=O	3.6*
CCCNS(=O)(=O)c1ccc(NC2=NS(=O)(=O)c3ccccc32)cc1	-1.6
CNC(=O)c1ccccc1S(=O)c1ccc([N+](=O)[O-])cc1C(=O)O (stereo not given)	-1.4
NC(=S)CCn1cccc(C(F)(F)F)c1=O	-1.7
O=C(CSc1nc2ccccc2o1)N1CCN(S(=O)(=O)c2ccccc2)C1	0.96
O=C1ON=C(c2ccccc2)C1C=C1CCCC1 (stereo not given)	4.2*
Cn1cccc1CNCCc1ccc(S(N)(=O)=O)cc1	2.3
COc1ccccc1NS(=O)(=O)c1sc2ccc(Cl)cc2c1C	3.3*
O=C1C=CC2(C=C1)CC1(CCCCC1)N=C2SCc1ccccc1	2.9
Cc1ccc(Nc2n[nH]c(=S)s2)cc1	2.9
